# Data as given in PubChem BioAssay (NCATS).
# Inconclusive results are not listed. Unmarked numbers belong to inactive results. Activity calls are given as the source filed them. The call rests on the fitted dose curve; in most records, active means well fitted curve in the direction sought with a large enough effect; inconclusive means small, poorly fitted or top-dose-only effect, or another doubt; inactive means no such curve, though single readings can be large; an effect the other way counts as inactive or inconclusive.
# Legend:
# [1] = Quantitative High-Throughput drug screen in 47 multiple myeloma cell lines against the NCATS MIPE library collection: KMS12BM_JCRB cell viability assay (AID 1918971); further: nearly all actives have a fitted effect of over 35% in size; further: potency means the concentration at half of the fitted maximal effect
# Summary of the method: (§1)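 Viability readout: CellTiter-Glo luminescence following 5 min room-temperature incubation with reagent. Prior exposure: 48 h, 37C, humidified 5% CO2, 500 cells per well.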
# [2] = Quantitative High-Throughput drug screen in 47 multiple myeloma cell lines against the NCATS MIPE library collection: KMS20_JCRB cell viability assay (AID 1918973); further: nearly all actives have a fitted effect of over 45% in size; further: potency means the concentration at half of the fitted maximal effect
# Summary of the method: (§2)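 qHTS of the MIPE 4.0 collection: 500 myeloma cells/well, 48 h drug exposure at 37C in 5% CO2, then CellTiter-Glo for 5 min at room temperature before luminescence reading.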
# [3] = Quantitative High-Throughput drug screen in 47 multiple myeloma cell lines against the NCATS MIPE library collection: KMS26_JCRB cell viability assay (AID 1918975); further: nearly all actives have a fitted effect of over 45% in size; further: potency means the concentration at half of the fitted maximal effect;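 on viability (% of DMSO): 100% = DMSO-treated wells and 0% = wells with media only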
# Summary of the method: as §1
# [4] = Quantitative High-Throughput drug screen in 47 multiple myeloma cell lines against the NCATS MIPE library collection: MM1S_ATCC cell viability assay (AID 1918980); further: nearly all actives have a fitted effect of over 45% in size; further: potency means the concentration at half of the fitted maximal effect
# Summary of the method: (§3)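 MIPE 4.0 approved/investigational drugs; 500 cells/well; 48 h 37 °C humidified 5% CO2; CTG luminescence readout; DMSO = 100%, media = 0% viability.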
# [5] = Quantitative High-Throughput drug screen in 47 multiple myeloma cell lines against the NCATS MIPE library collection: L363_DSMZ cell viability assay (AID 1918984); conditions: L363 myeloma viability, CellTiter-Glo ATP luminescence, 48 h; viability (% of control): at 45.8 µM (top of the series); further: nearly all actives have a fitted effect of over 40% in size; further: potency means the concentration at half of the fitted maximal effect
# Summary of the method: as §3
# [6] = Quantitative High-Throughput drug screen in 47 multiple myeloma cell lines against the NCATS MIPE library collection: OCIMY7_PLB cell viability assay (AID 1918987); conditions: OCI-MY7 myeloma viability, CellTiter-Glo ATP, 48 h; viability (% of DMSO): at 45.8 µM (top of the series); further: nearly all actives have a fitted effect of over 65% in size; further: potency means the concentration at half of the fitted maximal effect
# Summary of the method: as §3
# [7] = Quantitative High-Throughput drug screen in 47 multiple myeloma cell lines against the NCATS MIPE library collection: OCIMY5_PLB cell viability assay (AID 1918988); further: nearly all actives have a fitted effect of over 65% in size; further: potency means the concentration at half of the fitted maximal effect
# Summary of the method: as §3
# [8] = Quantitative High-Throughput drug screen in 47 multiple myeloma cell lines against the NCATS MIPE library collection: KMS21BM_JCRB cell viability assay (AID 1918974); conditions: ATP luminescence, 48 h; viability: at 45.8 µM (top of the series); further: potency means the concentration at half of the fitted maximal effect
# Summary of the method: as §2
# [9] = Quantitative High-Throughput drug screen in 47 multiple myeloma cell lines against the NCATS MIPE library collection: NCIH929_DSMZ cell viability assay (AID 1918978); further: nearly all actives have a fitted effect of over 35% in size; further: potency means the concentration at half of the fitted maximal effect
# Summary of the method: as §3
# [10] = Quantitative High-Throughput drug screen in 47 multiple myeloma cell lines against the NCATS MIPE library collection: OCIMY1_PLB cell viability assay (AID 1918979); further: nearly all actives have a fitted effect of over 35% in size; further: potency means the concentration at half of the fitted maximal effect;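 on viability: 100% = DMSO-only wells and 0% = cell-free media-only wells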
# Summary of the method: as §3
# [11] = Quantitative High-Throughput drug screen in 47 multiple myeloma cell lines against the NCATS MIPE library collection: MM1R_ATCC cell viability assay (AID 1918981); further: nearly all actives have a fitted effect of over 35% in size; further: potency means the concentration at half of the fitted maximal effect
# Summary of the method: as §3
# [12] = Quantitative High-Throughput drug screen in 47 multiple myeloma cell lines against the NCATS MIPE library collection: OPM1_PLB cell viability assay (AID 1918989); further: nearly all actives have a fitted effect of over 40% in size; further: potency means the concentration at half of the fitted maximal effect
# Summary of the method: as §3
# [13] = Quantitative High-Throughput drug screen in 47 multiple myeloma cell lines against the NCATS MIPE library collection: SKMM1_PLB cell viability assay (AID 1919863); conditions: SKMM1 myeloma viability, CellTiter-Glo ATP, 48 h; viability: hits give low values; further: nearly all actives have a fitted effect of over 35% in size; further: potency means the concentration at half of the fitted maximal effect
# Summary of the method: as §3
# [14] = Quantitative High-Throughput drug screen in 47 multiple myeloma cell lines against the NCATS MIPE library collection: U266_ATCC cell viability assay (AID 1919864); further: nearly all actives have a fitted effect of over 35% in size; further: potency means the concentration at half of the fitted maximal effect
# Summary of the method: as §3
# [15] = Quantitative High-Throughput drug screen in 47 multiple myeloma cell lines against the NCATS MIPE library collection: MMM1_PLB cell viability assay (AID 1918976)
# Summary of the method: as §3
# [16] = Quantitative High-Throughput drug screen in 47 multiple myeloma cell lines against the NCATS MIPE library collection: KMS34_JCRB cell viability assay (AID 1918985); further: nearly all actives have a fitted effect of over 40% in size; further: potency means the concentration at half of the fitted maximal effect
# Summary of the method: as §3
# [17] = Quantitative High-Throughput drug screen in 47 multiple myeloma cell lines against the NCATS MIPE library collection: MOLP8_DSMZ cell viability assay (AID 1918977); further: nearly all actives have a fitted effect of over 45% in size; further: potency means the concentration at half of the fitted maximal effect;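 on viability (% of control): 100% = DMSO-only wells and 0% = media-only wells without cells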
# Summary of the method: as §3
# [18] = Quantitative High-Throughput drug screen in 47 multiple myeloma cell lines against the NCATS MIPE library collection: KMS28PE_JCRB cell viability assay (AID 1918983); further: nearly all actives have a fitted effect of over 35% in size; further: potency means the concentration at half of the fitted maximal effect
# Summary of the method: as §3
# [19] = Quantitative High-Throughput drug screen in 47 multiple myeloma cell lines against the NCATS MIPE library collection: LP1_DSMZ cell viability assay (AID 1918982); further: nearly all actives have a fitted effect of over 35% in size; further: potency means the concentration at half of the fitted maximal effect
# Summary of the method: as §3
# [20] = Quantitative High-Throughput drug screen in 47 multiple myeloma cell lines against the NCATS MIPE library collection: KMS12PE_JCRB cell viability assay (AID 1918972);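 further: 100% = DMSO only wells and 0% = wells with media alone; nearly all actives have a fitted effect of over 30% in size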
# Summary of the method: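 Approved and investigational drugs from MIPE 4.0 were added by pin tool to 500 cells per well. After 48 hours at 37C, ATP-based CellTiter-Glo luminescence indicated remaining viability.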
smiles,measurement,setting,value
C[C@H]1[C@H](O)O[C@@H]2O[C@@]3(C)CC[C@@H]4[C@H](C)CC[C@@H]1[C@@]24OO3,Potency,[1],1.66 µM (active)
same,Potency,[2],14.8 µM (active)
same,Potency,[3],10.5 µM (active)
same,Potency,[4],11.8 µM (active)
same,Potency,[5],2.35 µM (active)
same,Potency,[6],1.18 µM (active)
same,Potency,[7],5.26 µM (active)
CCNC(=O)Nc1ccc(Oc2ncnc(N)c2C=NOC)cc1Cl,Potency,[1],14.8 µM (active)
same,Potency,[8],2.35 µM (active)
same,Potency,[9],inactive
same,Potency,[10],23.5 µM (active)
same,Potency,[11],inactive
same,Potency,[6],2.64 µM (active)
same,Potency,[7],14.8 µM (active)
same,Potency,[12],inactive
same,Potency,[13],11.8 µM (active)
CCN1CCN(c2ccc(Nc3cc(N(C)C(=O)Nc4c(Cl)c(OC)cc(OC)c4Cl)ncn3)cc2)CC1,Potency,[1],16.6 µM (active)
same,Potency,[2],2.09 µM (active)
same,Potency,[9],inactive
same,Potency,[10],inactive
same,Potency,[7],13.2 µM (active)
same,Potency,[12],0.0235 µM (active)
same,Potency,[14],inactive
CN1N=C(N)c2cn([C@@H]3O[C@H](COP(=O)(O)O)[C@@H](O)[C@@H]3O)c3ncnc1c23,Potency,[1],6.62 µM (active)
same,Potency,[2],1.32 µM (active)
same,Potency,[3],0.0132 µM (active)
same,Potency,[15],0.469 µM (active)
same,Potency,[9],0.0469 µM (active)
same,Potency,[4],1.18 µM (active)
same,Potency,[11],5.9 µM (active)
same,Potency,[16],0.833 µM (active)
same,Potency,[6],2.09 µM (active)
same,Potency,[7],0.296 µM (active)
same,Potency,[13],1.32 µM (active)
same,Potency,[14],5.26 µM (active)
Cc1cc(-c2ncc(CC(=O)Nc3ccc(-c4cnccn4)cn3)cc2C)ccn1,Potency,[1],6.62 µM (active)
same,Potency,[8],18.7 µM (active)
same,Potency,[15],16.6 µM (active)
same,Potency,[9],20.9 µM (active)
same,Potency,[10],inactive
same,Potency,[4],18.7 µM (active)
same,Potency,[5],14.8 µM (active)
same,Potency,[7],11.8 µM (active)
same,Potency,[12],8.33 µM (active)
same,viability,[13],117%
same,Potency,[14],20.9 µM (active)
Nc1ccc(-c2ccc3ncc4ccc(=O)n(-c5cccc(C(F)(F)F)c5)c4c3c2)cn1,Potency,[1],0.0105 µM (active)
same,Potency,[3],0.0296 µM (active)
same,Potency,[15],0.0066 µM (active)
same,Potency,[17],0.0059 µM (active)
same,Potency,[10],0.0235 µM (active)
same,Potency,[4],0.0105 µM (active)
same,Potency,[18],0.0166 µM (active)
same,Potency,[16],0.0066 µM (active)
same,Potency,[6],0.0209 µM (active)
same,Potency,[7],0.0332 µM (active)
same,Potency,[13],0.0053 µM (active)
same,Potency,[14],0.372 µM (active)
CCCCCCCCCCCCCCCC(=O)O[C@H]1[C@@H](O)[C@@H](O)[C@@H]([C@H](NC(=O)[C@@H]2C[C@@H](CCC)CN2C)[C@H](C)Cl)O[C@@H]1SC,Potency,[1],4.69 µM (active)
same,Potency,[3],inactive
same,Potency,[15],4.18 µM (active)
same,Potency,[9],2.96 µM (active)
same,Potency,[4],18.7 µM (active)
same,Potency,[11],inactive
same,Potency,[18],inactive
same,Potency,[7],inactive
same,Potency,[14],18.7 µM (active)
Cc1cnc(CNC(=O)c2c(=O)c3ccc(N4CCCN(C)CC4)nc3n3c2sc2ccccc23)cn1,Potency,[1],0.323 µM (active)
same,Potency,[3],12.9 µM (active)
same,Potency,[15],9.11 µM (active)
same,Potency,[17],9.11 µM (active)
same,Potency,[4],2.88 µM (active)
same,Potency,[11],7.24 µM (active)
same,Potency,[18],12.9 µM (active)
same,Potency,[7],10.2 µM (active)
same,Potency,[12],inactive
same,Potency,[13],5.75 µM (active)
same,Potency,[14],1.82 µM (active)
C[C@@]1(c2cc(-c3cncnc3)c(F)cc2F)CCSC(N)=N1,Potency,[1],inactive
same,Potency,[2],9.35 µM (active)
same,Potency,[3],inactive
same,Potency,[9],2.96 µM (active)
same,Potency,[10],inactive
same,Potency,[11],inactive
same,Potency,[19],inactive
same,Potency,[5],1.48 µM (active)
same,Potency,[16],inactive
same,Potency,[14],inactive
CCN(CCO)CCCOc1ccc2c(Nc3cc(CC(=O)Nc4cccc(F)c4)[nH]n3)ncnc2c1,Potency,[1],0.209 µM (active)
same,Potency,[2],inactive
same,Potency,[17],inactive
same,Potency,[9],inactive
same,Potency,[10],inactive
same,Potency,[4],inactive
same,Potency,[19],inactive
same,Potency,[18],inactive
same,Potency,[16],inactive
same,Potency,[6],1.05 µM (active)
same,Potency,[7],0.264 µM (active)
same,Potency,[12],inactive
same,Potency,[14],inactive
C#C[C@]1(O)CC[C@H]2[C@H]3CCc4cc(OC)ccc4[C@H]3CC[C@@]21C,Potency,[1],18.7 µM (active)
same,Potency,[3],2.64 µM (active)
same,Potency,[15],18.7 µM (active)
same,Potency,[17],inactive
same,Potency,[10],inactive
same,Potency,[4],20.9 µM (active)
same,Potency,[18],inactive
same,Potency,[5],inactive
same,Potency,[12],16.6 µM (active)
CCCCCCOC(=O)N=C(N)c1ccc(NCc2nc3cc(C(=O)N(CCC(=O)OCC)c4ccccn4)ccc3n2C)cc1,Potency,[1],16.6 µM (active)
same,Potency,[15],14.8 µM (active)
same,Potency,[17],20.9 µM (active)
same,Potency,[11],20.9 µM (active)
same,Potency,[19],14.8 µM (active)
same,Potency,[5],13.2 µM (active)
same,Potency,[7],20.9 µM (active)
O=C(c1ccc(C(=O)N2CCC(N3CCCC3)CC2)c(Nc2ccccc2)c1)N1CCC(N2CCCC2)CC1,Potency,[20],inactive
same,Potency,[2],inactive
same,Potency,[8],inactive
same,Potency,[17],inactive
same,Potency,[9],inactive
same,Potency,[10],inactive
same,Potency,[11],inactive
same,Potency,[19],inactive
same,Potency,[5],inactive
same,Potency,[12],inactive
same,Potency,[14],inactive
Cc1ccccc1C(C(=O)NC1CCCCC1)N(C(=O)CNc1ccc(C#N)cc1)c1cccc(F)c1 (configuration not stated),Potency,[1],2.96 µM (active)
same,Potency,[9],inactive
same,Potency,[10],inactive
same,Potency,[4],inactive
same,Potency,[19],inactive
same,Potency,[18],inactive
same,Potency,[16],inactive
same,Potency,[6],inactive
same,Potency,[12],inactive
